# Compounds with a hit are over-represented: about 3.7% of the library has one in this group of screens.
# BoNT-F LC inh: BoNT/F light chain protease inhibitors, primary screen, biochemical, flow cytometry, MLPCN library. Multiplex microsphere protease cleavage assay. inhibition, % at 10 µM. 0.22% of 360,000 active; in the data active = inhibition above about 35%, passing the limit was not always enough; inconclusive = no clear call, values can overlap the other calls; note: plate controls were buffer without enzyme for full effect and enzyme alone for no effect
# BoNT A protease: BoNT/A light chain protease inhibitors, primary screen, biochemical, flow cytometry, MLPCN library | Botulinum neurotoxin type A light chain protease (Clostridium botulinum A str. ATCC 3502) | multiplex microsphere protease substrate cleavage | inhibition, % at 10 µM | 0.17% of 360,000 active | AID 588499, 2011; note: plate controls were buffer without enzyme for full effect and enzyme alone for no effect
# Bead autofluor: flagged as autofluorescent in microsphere protease counterscreen; fluorescence intensity (test concentration not listed); 3.1% of 360,000 active; compound autofluorescence counterscreen, microsphere flow cytometry; active compounds read high; in the data active = fluorescence intensity above about 16000; inconclusive = no clear call, values can overlap the other calls
# Anthrax LF prot: Bacillus anthracis LF protease inhibitors, primary screen, biochemical, multiplex microsphere, MLPCN library | AID 588501, 2011 | multiplex microsphere protease cleavage assay | 0.12% of 360,000 active | inhibition, % at 10 µM | Lethal factor (Bacillus anthracis), P15917; note: plate controls were buffer without enzyme for full effect and enzyme alone for no effect
# Target sequence (P15917 whole entry, looked up): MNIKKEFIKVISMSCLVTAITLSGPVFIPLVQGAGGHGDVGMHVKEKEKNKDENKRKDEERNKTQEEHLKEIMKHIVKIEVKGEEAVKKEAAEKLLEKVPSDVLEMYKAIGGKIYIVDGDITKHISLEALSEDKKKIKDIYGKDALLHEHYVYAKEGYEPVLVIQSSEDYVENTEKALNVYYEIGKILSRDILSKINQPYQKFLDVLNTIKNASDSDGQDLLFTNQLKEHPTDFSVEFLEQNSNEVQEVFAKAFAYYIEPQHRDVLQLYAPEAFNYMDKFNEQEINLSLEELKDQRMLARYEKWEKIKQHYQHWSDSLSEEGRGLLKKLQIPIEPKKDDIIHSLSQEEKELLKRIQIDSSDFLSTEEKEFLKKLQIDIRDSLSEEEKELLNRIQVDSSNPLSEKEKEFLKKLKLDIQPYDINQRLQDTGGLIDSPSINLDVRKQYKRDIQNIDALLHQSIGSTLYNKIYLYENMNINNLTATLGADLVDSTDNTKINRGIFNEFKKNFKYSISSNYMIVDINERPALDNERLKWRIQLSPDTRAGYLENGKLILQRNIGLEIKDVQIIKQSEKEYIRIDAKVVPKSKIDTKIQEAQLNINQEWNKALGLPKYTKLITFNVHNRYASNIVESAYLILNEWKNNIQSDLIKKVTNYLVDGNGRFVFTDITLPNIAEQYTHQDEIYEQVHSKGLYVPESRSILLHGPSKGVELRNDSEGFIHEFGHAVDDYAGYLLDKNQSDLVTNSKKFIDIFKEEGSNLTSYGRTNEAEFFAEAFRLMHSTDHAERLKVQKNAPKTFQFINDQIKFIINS
# MazF activator: activators of E. coli MazEF toxin-antitoxin RNase, primary screen, biochemical, fluorescence, uHTS | Endoribonuclease toxin MazF (Escherichia coli (strain K12)), P0AE70 | FAM/BHQ RNA-DNA oligo cleavage fluorescence, 5 h | activation, % at 20 µM | 0.32% of 350,000 active; in the data active = activation above about 50%
# The depositor's hits bear a star; ? = inconclusive; · = no result given; + = active, no number. Cut-off read from the data, not from the text of the source, unless noted: active = inhibition above about 30%; inconclusive = no clear call, values can overlap the other calls; inactive = below that.
SMILES,BoNT-F LC inh,BoNT A protease,Bead autofluor,Anthrax LF prot,MazF activator
CCCNC(=O)C1(C)CCN(C(=O)C2(c3ccc(Cl)cc3)CCCC2)C1 (stereo not drawn),2.5,0.1,3512,0.9,·
CC(=O)c1ccc(N/C=C\C(=O)c2ccc(C)cc2)cc1,1.1,0.5,2292,-2.4,-6.8
Cn1c2nc(=O)n(-c3ccccc3)c(=O)c-2nc2c1CCCC2,-1.5,-0.4,2961,-14.2,-158.3
CC(NC(=O)C1CCCN(C(=O)N(C)C)C1)c1ccccc1 (stereo not drawn),-1.5,0.2,20508*,-2.2,-3.9
C=C(C)Cn1c2ccc(NC(=O)NCc3ccccc3)cc2c(=O)n1C,-3.0,-0.1,3981,-2.4,·
C=CCOC(=O)C1CC=CCC1C(=O)Oc1ccc(F)cc1F (stereo not drawn),-3.1,?,24043*,-3.4,-4.0
CC(C)c1ccc2oc(-c3ccc(NC(=O)c4ncn[nH]4)cc3)nc2c1,-2.2,0.5,8057,-1.9,9.2
CCOc1ccc(S(=O)(=O)NCCC2=CCCCC2)c2ccccc12,-4.2,?,24639*,-1.5,-5.5
Cc1noc(C)c1-c1ccc(C(=O)NCCc2ccccc2)c2occc12,5.0,-0.2,2969,-4.7,·
CC(C)Oc1ccc(CN2CCC2(C)C(=O)NCc2cccc3ccccc23)cc1 (stereo not drawn),-3.2,-0.4,2857,-7.6,·
CCc1noc(C)c1C(=O)N1CCCC1,-0.3,?,16196*,-0.9,-1.6
O=c1cc(/C=C/c2ccccc2)oc2ccccc12,5.9,?,22100*,1.1,-6.4
C[C@H](CO)N1C[C@H](C)[C@H](CN(C)C(=O)C2CC2)OCc2cnnn2CCCC1=O,-2.7,-0.6,3087,-1.2,7.5
COc1ccc(COC[B-](F)(F)F)cc1,-6.5,-0.1,3610,-4.5,6.5
CC1CCN(S(=O)(=O)c2cccc(C(=O)NCc3ccco3)c2)CC1,-3.3,-1.1,23763*,-2.9,-10.9
O=C1C=C(NC2CC2)C2(CCCCC2)O1,-12.9,-0.2,2802,-3.4,-6.8
CN1C(=O)C(C)(C)c2cc(S(=O)(=O)NCc3ccc(C(=O)NCc4ccco4)cc3)ccc21,-12.8,-1.2,4690,-12.4,139.7*
COC(=O)NNC(=O)c1ccccc1C,2.8,?,22876*,-0.1,-1.0
CN(CC(=O)N1CCCc2c1c(=O)oc1ccc(O)cc21)Cc1ccccc1,-5.4,-3.9,20887*,-0.1,4.7
Cc1cc(C)c(S(=O)(=O)NCCCn2ccnc2)c(C)c1,0.2,0.3,2119,-1.3,-1.2
Cc1ccc(S(=O)(=O)NCCC(=O)NC2CCCCCC2)cc1,9.5,3.8,4818,-1.4,4.8
COc1ccccc1N1CCN(Cc2cc(=O)oc3cc(C)cc(C)c23)CC1,-4.1,-0.8,6141,-12.7,·
C=CCn1c(COc2ccc(F)cc2)nnc1SCC(=O)NC1CC1,9.1,3.7,5417,-3.6,6.4
CN1C(=O)CC(c2ccco2)Sc2ccccc21 (stereo not drawn),-3.0,-3.9,21771*,1.2,-4.7
COc1cc(OC)c(OC)cc1/C=C(\C#N)C(=O)NCc1cccs1,5.6,1.2,5418,-2.3,83.6*
SMILES,BoNT-F LC inh,BoNT A protease,Bead autofluor,Anthrax LF prot,MazF activator
Cc1cc(NC(=O)COC(=O)[C@H](Cc2ccccc2)NC(=O)c2ccco2)no1,-12.2,-0.3,3762,-5.9,1.7
CCN1CCN(C(=O)c2ccc(CS(=O)(=O)Cc3ccccc3F)o2)CC1,-3.9,-2.9,25125*,-0.8,6.5
COc1ccc(-c2csc(N(CCCN(C)C)C(=O)c3cccs3)n2)cc1,-5.6,?,21006*,0.3,17.2
Cn1cnnc1SCC(=O)Nc1ccc2nc(SCc3cccc4ccccc34)sc2c1,-6.7,0.7,2653,4.5,-7.0
COc1ccc(OCC(=O)NNC(=S)NC(=O)c2ccc(Br)o2)cc1,-4.6,-2.7,6572,-3.0,4.9
CCOc1ccc(OCC)c(NC(=O)C2CCN(c3ncccn3)CC2)c1,-6.8,?,22945*,-1.8,-2.2
CCn1nc(C)c(NC(=O)/C=C/c2cnn(C)c2)c1C,10.0,8.8,19664*,-9.1,0.8
Cc1ccccc1NC(=O)CCN1C(=O)CSC1=O,-1.5,0.7,3618,-1.1,8.6
